hgDAF-12 ag – H. glycines DAF-12 receptor agonists, primary screen, cell-based, luminescence, HEK293, GAL4 fusion, UAS-luciferase. Nuclear hormone receptor DAF-12 (Heterodera glycines), GAL4 fusion. HEK293 GAL4-hgDAF12 UAS-luciferase reporter, agonist luminescence; normalized to butyrate control. activation, % at 6.8 µM. 1.8% of 370,000 active;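 active = activation above a cutoff set at the mean of all screened compounds plus 3 SD, cut at about 10% in these data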;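 also: 0% = DMSO wells and 100% = sodium butyrate wells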
ssDAF12 agonist – S. stercoralis DAF-12 nuclear receptor activators, primary screen, cell-based, luminescence, HEK293, GRIP1 co-expression, lit1-tk-luc | HEK293 ssDAF-12/GRIP1 lit1-tk-luc reporter; % of 3 µM dafachronic acid response | activation, % at 6.8 µM | 1% of 370,000 active | AID 652126, 2013;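 active = activation above the mean over all tested compounds plus 3 SD, cut at about 0.9% in these data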;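 also: 0% = DMSO-only wells and 100% = 3 µM delta7-dafachronic acid wells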
DAX1 inh-1 – DAX1 (NR0B1) inhibitors on StAR promoter, primary screen, cell-based, luminescence, SF-1 (NR5A1), full-length DAX-1; HEK293T StAR-luciferase reporter, SF-1/DAX-1 repression relief; 1.1% of 370,000 active; inhibition, % at 6.8 µM; AID 652010, 2013;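 active = inhibition above the mean over all tested compounds plus 3 SD, cut at about 3.6% in these data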;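 also: 0% = DAX-1 cells with DMSO and 100% = cells lacking DAX-1 with DMSO; higher inhibition means more luminescence from relief of DAX-1 repression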
DAX1 inh-2 – DAX1 (NR0B1) inhibitors, primary screen, cell-based, HEK293, Gal4-DAX1, luciferase luminescence; Nuclear receptor subfamily 0 group B member 1 (Homo sapiens), P51843; 0.99% of 340,000 active; HEK293 Gal4-DAX1 luciferase reporter; AID 504766, 2011; inhibition, % at 6.75 µM;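 active = inhibition above the mean over all tested compounds plus 3 SD, cut at about 4.2% in these data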;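 also: 0% = DAX1-transfected cells with DMSO and 100% = empty-vector control cells with DMSO; inhibition shows as a rise in luminescence from relieved DAX1 repression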
Target sequence (P51843 207-470 limits assumed): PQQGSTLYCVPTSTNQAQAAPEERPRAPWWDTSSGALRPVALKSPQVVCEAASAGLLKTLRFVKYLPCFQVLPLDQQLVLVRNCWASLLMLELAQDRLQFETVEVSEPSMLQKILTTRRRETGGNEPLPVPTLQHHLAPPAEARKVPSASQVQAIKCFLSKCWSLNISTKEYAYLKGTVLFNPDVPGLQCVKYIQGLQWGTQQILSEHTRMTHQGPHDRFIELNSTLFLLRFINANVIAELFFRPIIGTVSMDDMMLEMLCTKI
hcDAF12 agonist – H. contortus DAF-12 nuclear receptor activators, primary screen, cell-based, luminescence, HEK293, lit1-tk-luc reporter. HEK293 hcDAF-12 lit1-tk-luc reporter; 0% DMSO, 100% Δ7-dafachronic acid. activation, % at 6.8 µM. 1.4% of 370,000 active. AID 652067, 2013;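 active = activation above the mean of all tested compounds plus 3 SD, cut at about 5.5% in these data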;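 also: 100% = response to 3 µM Δ7-dafachronic acid high control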
* marks the source's active call; other numbers are inactive results. The list is not random: actives were taken first. Their share in the collection is about 4.1%.

For Cc1cccc(-c2nnc(-c3ccc4ccccc4c3)o2)c1 the results were hgDAF-12 ag 12*, ssDAF12 agonist 0, DAX1 inh-1 3.6*, DAX1 inh-2 4.3* and hcDAF12 agonist 4.
For COC(=O)[C@]12C[C@H](CC(=O)NCc3ccc(OC)c(OC)c3)C(=O)N(CCc3ccc(OC)c(OC)c3)C1=C[C@H](C1CCCC1)O[C@@H]2C the results were hgDAF-12 ag -1, ssDAF12 agonist -1, DAX1 inh-1 -2 and hcDAF12 agonist -2.
Cc1cc(-c2n[nH]c(=S)n2N=Cc2cc(Br)ccc2F)n[nH]1 was read as hgDAF-12 ag 6, ssDAF12 agonist -2, DAX1 inh-1 0 and hcDAF12 agonist -1.
Screening O=C(O)c1cccc(NC(=O)c2ccc(Cl)c(S(=O)(=O)N3CCCCCC3)c2)c1 returned hgDAF-12 ag 11*, ssDAF12 agonist 0, DAX1 inh-1 2, DAX1 inh-2 -4 and hcDAF12 agonist 2.
Cc1ccccc1NC(=O)C1COc2ccccc2O1 (centres undefined) was read as hgDAF-12 ag 2, ssDAF12 agonist 0, DAX1 inh-1 0, DAX1 inh-2 2 and hcDAF12 agonist 0.
Screening CC(=O)Nc1ccc(NC(=O)CSc2nnc(NC(=O)C3CC3)s2)cc1 returned hgDAF-12 ag 2, ssDAF12 agonist -1, DAX1 inh-1 -4, DAX1 inh-2 6.5* and hcDAF12 agonist 2.
For COc1ccc(-c2csc(Nc3ncccc3C)n2)cc1OC the results were hgDAF-12 ag 5, ssDAF12 agonist -1, DAX1 inh-1 0, DAX1 inh-2 0 and hcDAF12 agonist 0.
COc1c(C)cccc1C(=O)Nc1ccc(CN2CCOCC2)cc1 was read as hgDAF-12 ag 7, ssDAF12 agonist -1, DAX1 inh-1 4, DAX1 inh-2 4 and hcDAF12 agonist 6.0*.
`COc1ccccc1OCC(=O)Nc1ccncc1` gave hgDAF-12 ag -2, ssDAF12 agonist 0, DAX1 inh-1 0, DAX1 inh-2 0 and hcDAF12 agonist -1.
Cc1cc(=O)nc2c3ccccc3n(CC(=O)NCCCN3CCCC3=O)n12 was read as hgDAF-12 ag 3, ssDAF12 agonist 0, DAX1 inh-1 1, DAX1 inh-2 1 and hcDAF12 agonist 6.0*.
For O=C1N=C(N2CCCC2)S/C1=C\c1ccccc1 the results were hgDAF-12 ag 1, ssDAF12 agonist -1, DAX1 inh-1 0, DAX1 inh-2 1 and hcDAF12 agonist -2.
COc1ccc(/C=N/NC(N)=S)cc1OC(=O)c1cccc2ccccc12 was read as hgDAF-12 ag -2, ssDAF12 agonist -2, DAX1 inh-1 -2, DAX1 inh-2 -2 and hcDAF12 agonist 0.
`CC(=O)c1ccc(S(=O)(=O)NCCOc2ccccc2)cc1` gave hgDAF-12 ag 3, ssDAF12 agonist 0, DAX1 inh-1 0, DAX1 inh-2 0 and hcDAF12 agonist -1.
Screening O=C(O)c1ccc(Oc2nc3ccccc3s2)cc1 returned hgDAF-12 ag 8, ssDAF12 agonist 1.2*, DAX1 inh-1 2, DAX1 inh-2 2 and hcDAF12 agonist 5.
`O=C(N/N=C\c1ccc(F)cc1)c1csnn1` gave hgDAF-12 ag 13*, ssDAF12 agonist -1, DAX1 inh-1 2, DAX1 inh-2 3 and hcDAF12 agonist 1.
`Cc1cc(N2O[C@]34C=C[C@]25C[C@@H](O)CC[C@]5(C)C3CC[C@]2(C)[C@@H]([C@H](C)/C=C/[C@H](C)C(C)C)CC[C@H]24)no1` (some centres undefined) gave hgDAF-12 ag 3, ssDAF12 agonist 1.0*, DAX1 inh-1 1, DAX1 inh-2 0 and hcDAF12 agonist 5.
Screening CC(=O)N1CCN(c2ccc(N3CCN(C(C)=O)[C@H](C)C3)c(C)c2)[C@H](C)C1 returned hgDAF-12 ag -4, ssDAF12 agonist -1, DAX1 inh-1 -4 and hcDAF12 agonist -3.
`CCOC(=O)c1c(C)[nH]c(C(C)=NNC(=O)c2cccs2)c1C` gave hgDAF-12 ag 12*, ssDAF12 agonist -1, DAX1 inh-1 4.0*, DAX1 inh-2 1 and hcDAF12 agonist 1.
Screening O=C(COC(=O)/C=C/c1ccc([N+](=O)[O-])cc1)Nc1ccc2[nH]c(=O)[nH]c2c1 returned hgDAF-12 ag 1, ssDAF12 agonist -1, DAX1 inh-1 1, DAX1 inh-2 -1 and hcDAF12 agonist 0.
COc1ccc(/C(N)=N/OC(=O)c2ccco2)cc1 was read as hgDAF-12 ag 11*, ssDAF12 agonist 0, DAX1 inh-1 3.9*, DAX1 inh-2 -1 and hcDAF12 agonist 4.
Cn1nc(-c2ccc(Cl)cc2)c2cc(C(=O)NCC3CCCO3)sc21 (centres undefined) was read as hgDAF-12 ag -1, ssDAF12 agonist 0, DAX1 inh-1 0, DAX1 inh-2 -1 and hcDAF12 agonist 1.
For Cc1cc(NC(=O)c2cc(-c3ccccc3C)nc3ccccc23)no1 the results were hgDAF-12 ag -2, ssDAF12 agonist 0, DAX1 inh-1 0, DAX1 inh-2 0 and hcDAF12 agonist 5.
`Cc1ccccc1SC1CCN(Cc2nc(C3CC3)no2)CC1` gave hgDAF-12 ag 2, ssDAF12 agonist -2, DAX1 inh-1 0, DAX1 inh-2 0 and hcDAF12 agonist -1.
For O=C(CNC(=O)N1CC(=O)Nc2ccccc21)Nc1ccccc1F the results were hgDAF-12 ag 4, ssDAF12 agonist 1.0*, DAX1 inh-1 0, DAX1 inh-2 0 and hcDAF12 agonist 3.
For C[C@@H]1OC(C2CCCCC2)N(C)[C@H]2C[C@H]3c4cc(N5CCOCC5)ccc4CCN3C[C@@H]12 (some centres undefined) the results were hgDAF-12 ag 4, ssDAF12 agonist -2, DAX1 inh-1 1 and hcDAF12 agonist 1.
For CC(=O)Nc1ccc(Nc2nc(C)nc3c2oc2ccccc23)cc1 the results were hgDAF-12 ag -4, ssDAF12 agonist -2, DAX1 inh-1 0, DAX1 inh-2 -1 and hcDAF12 agonist 0.
For Cc1c(C(=O)N2CCN(C)CC2)oc2ccc(Br)cc12 the results were hgDAF-12 ag 4, ssDAF12 agonist -1, DAX1 inh-1 1, DAX1 inh-2 5.0* and hcDAF12 agonist 1.
`CCCCCCCCNC(=O)C1CSCCS(=O)(=O)N1Cc1ccc(OC)cc1` (centres undefined) gave hgDAF-12 ag -1, ssDAF12 agonist -2, DAX1 inh-1 0 and hcDAF12 agonist 3.

Screening results: PubChem BioAssay, The Scripps Research Institute Molecular Screening Center
